# Laboratory results: the supplement of paper PMC7724964
# T1: UEVLD 1-145 UEV (domain begin residue: 1, domain end residue: 145), Q8IX04
# T1 chain: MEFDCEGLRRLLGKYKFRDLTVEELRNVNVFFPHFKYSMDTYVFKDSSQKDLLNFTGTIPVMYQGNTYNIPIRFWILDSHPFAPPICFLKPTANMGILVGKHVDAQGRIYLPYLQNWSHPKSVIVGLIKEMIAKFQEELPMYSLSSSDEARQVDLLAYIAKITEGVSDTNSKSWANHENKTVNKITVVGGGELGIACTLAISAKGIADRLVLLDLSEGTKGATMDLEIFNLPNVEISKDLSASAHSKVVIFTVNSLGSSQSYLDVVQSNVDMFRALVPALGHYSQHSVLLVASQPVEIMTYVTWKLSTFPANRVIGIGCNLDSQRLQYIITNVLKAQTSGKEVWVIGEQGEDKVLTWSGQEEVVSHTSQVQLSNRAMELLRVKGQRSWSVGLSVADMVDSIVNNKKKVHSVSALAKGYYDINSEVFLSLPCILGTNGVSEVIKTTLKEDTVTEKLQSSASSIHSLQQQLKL
# T2: TSG101 1-145 UEV (domain begin residue: 1, domain end residue: 145), Q99816
# T2 chain: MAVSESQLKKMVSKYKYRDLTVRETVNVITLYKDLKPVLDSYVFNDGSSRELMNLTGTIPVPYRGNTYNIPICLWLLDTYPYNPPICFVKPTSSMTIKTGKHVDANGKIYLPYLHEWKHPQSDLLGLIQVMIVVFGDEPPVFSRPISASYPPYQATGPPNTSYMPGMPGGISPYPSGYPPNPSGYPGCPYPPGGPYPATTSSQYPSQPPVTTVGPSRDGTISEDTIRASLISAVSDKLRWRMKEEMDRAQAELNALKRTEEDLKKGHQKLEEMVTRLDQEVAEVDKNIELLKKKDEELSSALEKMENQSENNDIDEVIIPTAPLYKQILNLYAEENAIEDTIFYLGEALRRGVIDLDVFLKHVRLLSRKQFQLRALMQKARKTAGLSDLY
# T3: UQCRB 8-111 UCR_14kD (domain begin residue: 8, domain end residue: 111), P14927
# T3 chain: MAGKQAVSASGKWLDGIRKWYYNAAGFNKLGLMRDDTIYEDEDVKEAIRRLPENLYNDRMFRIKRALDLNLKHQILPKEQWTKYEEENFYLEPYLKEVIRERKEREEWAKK
# B1: unnamed (peptide)
# chain: EDHWWIASMWRDQAVQ
# B2: unnamed (peptide)
# chain: AWSMLDIANIKPWNPM
# B3: unnamed (peptide)
# chain: QMNVQAQEWWPAHMTF
# B4: unnamed (peptide)
# chain: EWQWHNSVDWVPHKAT
# B5: unnamed (peptide)
# chain: IQDWPELPEVMMHWTL
# B6: unnamed (peptide)
# chain: EHMWDAQMWEWSWWDL
# B7: unnamed (peptide)
# chain: YQPNMASAPEWVWESH
# B8: unnamed (peptide)
# chain: MNIDAREWSPASWEVH
# B9: unnamed (peptide)
# chain: DRNAEMAIRQYFMYHE
# B10: unnamed (peptide)
# chain: TNSMPQWAQSQLAMYR
# B11: unnamed (peptide)
# chain: EWGSGWLNFQAAEFIV
# B12: unnamed (peptide)
# chain: YIDYTFFEDGYYRVIE
# B13: unnamed (peptide)
# chain: YGMSIDASSFVPYEFW
# B14: unnamed (peptide)
# chain: FDRWESRRQSIGLELS
# B15: unnamed (peptide)
# chain: TDFTYAHAYNPHFIVS
# B16: unnamed (peptide)
# chain: ERFTLFQSSMDSILMF
# B17: unnamed (peptide)
# chain: FMDMWHWQQLEDYMFL
# B18: unnamed (peptide)
# chain: DLHYDWSLEYWTSLLQ
# B19: unnamed (peptide)
# chain: MDVAAQPWIPIVPPEG
# B20: unnamed (peptide)
# chain: GPLHPTAPVWENMLKY
# B21: unnamed (peptide)
# chain: VMTLSPHATPYYPQMQ
# B22: unnamed (peptide)
# chain: ELSIWADAFQPHWHKV
# B23: unnamed (peptide)
# chain: MTVVEWWTDAQIAEWM
# B24: unnamed (peptide)
# chain: WRQDLETESLMQWFLW
# B25: unnamed (peptide)
# chain: WGHDWMMEWNTLQPMS
# B26: unnamed (peptide)
# chain: FEHLEYSHPYLWEMYF
# B27: unnamed (peptide)
# chain: VPWSENQEWQWIFEAV
# B28: unnamed (peptide)
# chain: LSYESAPWWPHMPAEF
# B29: unnamed (peptide)
# chain: LGQQYQMWEYMASLYN
# Experiments:
# Assay in all cases: phage ELISA signal ratio (GST-PRM binding over GST background); higher = stronger binding of peptide-phage to the PRM
# [1] = biological target: T1, UEVLD 1-145 UEV (domain begin residue: …
# Procedure, shortened: (§1)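 Five rounds of selection were carried out against human peptide recognition domains fused to the C-terminus of glutathione S-transferase (GST) and expressed in 96-well plates. The M13 phage library presented randomized hexadecapeptides, cysteine-free and glycine-flanked, on the gene-8 major coat protein. For each value, the phage ELISA signal on the GST-domain fusion was divided by the signal on GST alone.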
# [2] = biological target: UBR5 2391-2453 PABP (domain begin residue: 2391, domain end residue: 2453), O95071
# UBR5 2391-2453 PABP (domain begin residue: 2391, domain end residue: 2453), O95071, sequence (O95071 whole entry): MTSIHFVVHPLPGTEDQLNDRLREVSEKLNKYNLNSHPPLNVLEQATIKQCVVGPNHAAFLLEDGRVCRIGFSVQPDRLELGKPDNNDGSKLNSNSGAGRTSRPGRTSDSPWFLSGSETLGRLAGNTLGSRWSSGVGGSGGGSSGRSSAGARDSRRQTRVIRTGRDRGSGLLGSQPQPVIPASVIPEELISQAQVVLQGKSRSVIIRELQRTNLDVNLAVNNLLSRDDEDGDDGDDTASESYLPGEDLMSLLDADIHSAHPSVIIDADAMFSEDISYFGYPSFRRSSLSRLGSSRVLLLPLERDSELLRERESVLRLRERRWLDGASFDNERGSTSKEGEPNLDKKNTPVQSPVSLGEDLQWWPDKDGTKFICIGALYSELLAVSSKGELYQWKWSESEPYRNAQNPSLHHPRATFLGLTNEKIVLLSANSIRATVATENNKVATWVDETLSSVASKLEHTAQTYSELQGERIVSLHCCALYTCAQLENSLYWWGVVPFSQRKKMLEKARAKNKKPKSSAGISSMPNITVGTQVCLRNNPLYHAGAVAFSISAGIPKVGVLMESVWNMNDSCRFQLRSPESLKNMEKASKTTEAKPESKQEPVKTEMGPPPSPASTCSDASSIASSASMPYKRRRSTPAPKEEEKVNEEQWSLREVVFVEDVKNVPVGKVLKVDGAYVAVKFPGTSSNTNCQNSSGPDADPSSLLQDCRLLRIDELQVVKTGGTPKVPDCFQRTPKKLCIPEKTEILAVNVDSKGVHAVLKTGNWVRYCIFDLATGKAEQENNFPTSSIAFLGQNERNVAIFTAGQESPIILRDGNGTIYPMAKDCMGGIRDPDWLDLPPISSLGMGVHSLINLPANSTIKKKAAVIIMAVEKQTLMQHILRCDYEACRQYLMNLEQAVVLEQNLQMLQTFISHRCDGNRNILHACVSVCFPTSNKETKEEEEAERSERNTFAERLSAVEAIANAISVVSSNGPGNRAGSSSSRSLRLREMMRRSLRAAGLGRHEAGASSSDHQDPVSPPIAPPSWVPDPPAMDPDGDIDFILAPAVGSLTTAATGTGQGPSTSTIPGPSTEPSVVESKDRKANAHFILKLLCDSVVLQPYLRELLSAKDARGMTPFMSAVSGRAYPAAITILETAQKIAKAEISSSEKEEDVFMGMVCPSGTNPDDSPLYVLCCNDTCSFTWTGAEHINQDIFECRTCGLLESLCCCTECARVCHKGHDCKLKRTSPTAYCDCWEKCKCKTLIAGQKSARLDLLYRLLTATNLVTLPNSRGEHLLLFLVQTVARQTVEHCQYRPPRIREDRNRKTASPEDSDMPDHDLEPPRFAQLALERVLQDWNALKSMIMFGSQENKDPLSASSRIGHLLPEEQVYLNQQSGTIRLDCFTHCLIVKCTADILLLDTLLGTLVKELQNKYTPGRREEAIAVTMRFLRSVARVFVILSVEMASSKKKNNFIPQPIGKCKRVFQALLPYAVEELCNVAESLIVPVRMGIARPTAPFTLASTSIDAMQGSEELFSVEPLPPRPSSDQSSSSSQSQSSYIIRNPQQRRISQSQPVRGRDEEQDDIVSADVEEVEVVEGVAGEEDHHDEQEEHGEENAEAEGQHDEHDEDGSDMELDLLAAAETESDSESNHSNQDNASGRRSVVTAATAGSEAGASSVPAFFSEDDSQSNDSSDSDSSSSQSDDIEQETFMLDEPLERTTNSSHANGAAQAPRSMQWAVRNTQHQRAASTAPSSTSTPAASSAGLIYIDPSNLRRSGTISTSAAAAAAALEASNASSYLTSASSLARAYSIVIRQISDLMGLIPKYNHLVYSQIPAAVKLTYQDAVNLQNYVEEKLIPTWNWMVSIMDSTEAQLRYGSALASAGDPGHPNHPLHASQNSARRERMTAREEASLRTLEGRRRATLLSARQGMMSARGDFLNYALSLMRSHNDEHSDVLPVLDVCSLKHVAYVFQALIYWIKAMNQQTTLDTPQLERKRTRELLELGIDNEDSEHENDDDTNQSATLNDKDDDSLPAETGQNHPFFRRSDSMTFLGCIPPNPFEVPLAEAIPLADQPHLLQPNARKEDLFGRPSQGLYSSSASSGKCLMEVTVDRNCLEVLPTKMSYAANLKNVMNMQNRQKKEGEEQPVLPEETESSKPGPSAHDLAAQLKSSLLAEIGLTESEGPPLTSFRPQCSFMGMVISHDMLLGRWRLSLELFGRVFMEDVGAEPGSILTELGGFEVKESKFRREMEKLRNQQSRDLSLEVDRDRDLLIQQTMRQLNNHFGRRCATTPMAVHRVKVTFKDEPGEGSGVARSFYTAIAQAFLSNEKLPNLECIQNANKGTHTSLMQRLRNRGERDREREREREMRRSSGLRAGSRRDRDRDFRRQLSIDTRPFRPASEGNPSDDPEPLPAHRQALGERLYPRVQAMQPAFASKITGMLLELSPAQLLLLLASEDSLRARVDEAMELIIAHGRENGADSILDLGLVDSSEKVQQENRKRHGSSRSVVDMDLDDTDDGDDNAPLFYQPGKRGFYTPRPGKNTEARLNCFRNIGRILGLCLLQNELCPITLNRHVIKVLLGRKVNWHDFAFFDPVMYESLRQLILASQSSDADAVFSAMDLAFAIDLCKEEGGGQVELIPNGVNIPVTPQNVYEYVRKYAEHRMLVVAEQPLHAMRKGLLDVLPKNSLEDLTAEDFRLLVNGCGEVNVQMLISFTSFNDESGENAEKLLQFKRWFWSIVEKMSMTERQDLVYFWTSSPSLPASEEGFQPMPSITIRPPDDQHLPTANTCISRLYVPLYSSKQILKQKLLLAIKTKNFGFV
# Procedure, shortened: as §1
# [3] = biological target: VASP 1-114 WH1 (domain begin residue: 1, domain end residue: 114), P50552
# VASP 1-114 WH1 (domain begin residue: 1, domain end residue: 114), P50552, sequence (P50552 whole entry): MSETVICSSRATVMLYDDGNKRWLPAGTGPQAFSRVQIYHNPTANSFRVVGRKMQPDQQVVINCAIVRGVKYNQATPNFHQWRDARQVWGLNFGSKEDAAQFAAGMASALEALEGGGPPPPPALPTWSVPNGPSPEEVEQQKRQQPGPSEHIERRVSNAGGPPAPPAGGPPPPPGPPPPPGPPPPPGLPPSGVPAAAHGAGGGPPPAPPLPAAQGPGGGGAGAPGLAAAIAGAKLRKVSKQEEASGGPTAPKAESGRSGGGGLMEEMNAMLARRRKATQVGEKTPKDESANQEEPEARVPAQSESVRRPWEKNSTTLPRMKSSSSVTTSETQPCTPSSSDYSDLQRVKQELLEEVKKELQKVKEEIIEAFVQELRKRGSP
# Procedure, shortened: as §1
# [4] = biological target: UBA52 1-76 Ubiquitin (domain begin residue: 1, domain end residue: 76), P62987
# Procedure, shortened: as §1
# [5] = biological target: T2, TSG101 1-145 UEV (domain begin residue: …
# Procedure, shortened: as §1
# [6] = biological target: UBE2V2 1-145 UQ_con (domain begin residue: 1, domain end residue: 145), Q15819
# UBE2V2 1-145 UQ_con (domain begin residue: 1, domain end residue: 145), Q15819, sequence (Q15819 whole entry): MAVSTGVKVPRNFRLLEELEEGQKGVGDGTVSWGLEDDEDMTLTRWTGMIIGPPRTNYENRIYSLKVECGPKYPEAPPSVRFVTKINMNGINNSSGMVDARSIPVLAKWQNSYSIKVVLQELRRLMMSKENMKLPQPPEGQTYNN
# Procedure, shortened: as §1
# [7] = biological target: U2AF2 372-475 RRM_1 (domain begin residue: 372, domain end residue: 475), P26368
# U2AF2 372-475 RRM_1 (domain begin residue: 372, domain end residue: 475), P26368, sequence (P26368 whole entry): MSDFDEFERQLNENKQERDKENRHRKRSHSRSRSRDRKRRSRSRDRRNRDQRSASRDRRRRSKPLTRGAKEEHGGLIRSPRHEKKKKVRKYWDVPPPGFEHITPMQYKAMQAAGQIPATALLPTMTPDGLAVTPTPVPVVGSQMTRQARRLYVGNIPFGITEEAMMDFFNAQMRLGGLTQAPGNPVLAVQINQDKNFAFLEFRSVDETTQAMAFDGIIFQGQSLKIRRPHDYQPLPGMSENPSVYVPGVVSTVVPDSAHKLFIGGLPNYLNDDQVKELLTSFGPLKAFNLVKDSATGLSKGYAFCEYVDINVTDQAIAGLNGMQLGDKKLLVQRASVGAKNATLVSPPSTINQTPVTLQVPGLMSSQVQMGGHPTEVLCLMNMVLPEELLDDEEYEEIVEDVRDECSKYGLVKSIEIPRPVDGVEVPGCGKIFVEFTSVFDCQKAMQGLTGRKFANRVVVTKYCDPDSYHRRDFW
# Procedure, shortened: as §1
# [8] = biological target: T3, UQCRB 8-111 UCR_14kD (domain begin …
# Procedure, shortened: as §1
# [9] = biological target: UBE2D2 1-147 UQ_con (domain begin residue: 1, domain end residue: 147), P62837
# UBE2D2 1-147 UQ_con (domain begin residue: 1, domain end residue: 147), P62837, sequence (P62837 whole entry): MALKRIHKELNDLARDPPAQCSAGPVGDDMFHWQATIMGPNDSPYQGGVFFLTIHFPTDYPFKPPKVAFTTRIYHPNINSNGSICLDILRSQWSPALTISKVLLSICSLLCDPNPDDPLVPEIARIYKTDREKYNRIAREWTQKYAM
# Procedure, shortened: as §1
binder,measurement,setting,value
B1,phage ELISA signal ratio,[1],18.1
B2,phage ELISA signal ratio,[2],18.4
B3,phage ELISA signal ratio,[2],18.6
B4,phage ELISA signal ratio,[2],12.4
B5,phage ELISA signal ratio,[3],9.17
B6,phage ELISA signal ratio,[4],15.1
B7,phage ELISA signal ratio,[5],29.4
B8,phage ELISA signal ratio,[2],3.6
B9,phage ELISA signal ratio,[6],8.43
B10,phage ELISA signal ratio,[6],21.3
B11,phage ELISA signal ratio,[2],8.2
B12,phage ELISA signal ratio,[6],5.72
B13,phage ELISA signal ratio,[2],17.8
B14,phage ELISA signal ratio,[7],8.37
B15,phage ELISA signal ratio,[5],5.82
B16,phage ELISA signal ratio,[1],26
B17,phage ELISA signal ratio,[8],4.85
B18,phage ELISA signal ratio,[4],17.2
B19,phage ELISA signal ratio,[2],28.6
B20,phage ELISA signal ratio,[5],15.7
B21,phage ELISA signal ratio,[2],5.69
B22,phage ELISA signal ratio,[2],21.8
B23,phage ELISA signal ratio,[4],12.5
B24,phage ELISA signal ratio,[1],15.2
B25,phage ELISA signal ratio,[9],4.08
B26,phage ELISA signal ratio,[6],5.45
B27,phage ELISA signal ratio,[1],29.3
B28,phage ELISA signal ratio,[2],13.2
B29,phage ELISA signal ratio,[1],11.4
